This passage reports potency estimated from few doses, EC50 and Kd results from paper PMC11062922 (Nature Chemical Biology, 2023).

Read-outs that look alike come from different tables or passages of the source.

The test system of one experiment is ARAF. On the set-up: species or system human, MV4-11 + K-562 + COLO205 + SK-N-BE2 + OVCAR-8. The following applies: read-out: apparent Kd, compound concentrations: 100 nM and 1000 nM (sheet 'Samples'), n = 1.
For another experiment, the system named is BRAF. On the set-up: species or system human, MV4-11 + K-562 + COLO205 + SK-N-BE2 + OVCAR-8. The conditions noted are these: read-out: apparent Kd, compound concentrations: 100 nM and 1000 nM (sheet 'Samples'), n = 1.
In another experiment the test system is DCK. On the set-up: species or system human, MV4-11 + K-562 + COLO205 + SK-N-BE2 + OVCAR-8. The following applies: read-out: apparent Kd, compound concentrations: 100 nM and 1000 nM (sheet 'Samples'), n = 1.
Another experiment relates to FECH. On the set-up: species or system human, MV4-11 + K-562 + COLO205 + SK-N-BE2 + OVCAR-8. The conditions noted are these: read-out: apparent Kd, compound concentrations: 100 nM and 1000 nM (sheet 'Samples'), n = 1.
The test system of a further experiment is LIMK2. Also on record: species or system human, MV4-11 + K-562 + COLO205 + SK-N-BE2 + OVCAR-8. The conditions noted are these: read-out: apparent Kd, n = 1.
In a further experiment the test system is MAP2K3. Also on record: species or system human, MV4-11 + K-562 + COLO205 + SK-N-BE2 + OVCAR-8. The following applies: read-out: apparent Kd, compound concentrations: 100 nM and 1000 nM (sheet 'Samples'), n = 1.
The next experiment concerns MAP3K12. On the set-up: species or system human, MV4-11 + K-562 + COLO205 + SK-N-BE2 + OVCAR-8. The following applies: read-out: apparent Kd, compound concentrations: 100 nM and 1000 nM (sheet 'Samples'), n = 1.
A further experiment has as its system MAP3K2. Also on record: species or system human, MV4-11 + K-562 + COLO205 + SK-N-BE2 + OVCAR-8. The conditions noted are these: read-out: apparent Kd, compound concentrations: 100 nM and 1000 nM (sheet 'Samples'), n = 1.
The test system of another experiment is MAP3K5. On the set-up: species or system human, MV4-11 + K-562 + COLO205 + SK-N-BE2 + OVCAR-8. The conditions noted are these: read-out: apparent Kd, compound concentrations: 100 nM and 1000 nM (sheet 'Samples'), n = 1.
A further experiment concerns PRKCA. On the set-up: species or system human, MV4-11 + K-562 + COLO205 + SK-N-BE2 + OVCAR-8. The conditions noted are these: compound concentrations:0.3nM, 1nM, 3nM, 10nM, 30nM, 100nM, 300nM, 1000nM,R2:0.94698851760637903,slope:2.0520697350296202,EC50 Standard Error, by the legend:Standard error of the EC50 estimation as provided by the drc package.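 Also: competition pulldown with Kinobeads ε in cell lysates, inhibitor preincubated 45 min at 4 °C, bound kinases quantified by LC–MS/MS against DMSO control.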
The subject of another experiment is ADCK1. The conditions noted are these: compound concentrations:3nM, 10nM, 30nM, 100nM, 300nM, 1000nM, 3000nM, 30000nM,R2:0.94101841538293196,slope:0.49878905871205997,EC50 Standard Error, by the legend:Standard error of the EC50 estimation as provided by the drc package.
A further experiment deals with CSNK2A1;CSNK2A3. The conditions noted are these: compound concentrations:3nM, 10nM, 30nM, 100nM, 300nM, 1000nM, 3000nM, 30000nM,R2:0.95393018675228303,slope:1.4690097586887201,EC50 Standard Error, by the legend:Standard error of the EC50 estimation as provided by the drc package.
Another experiment relates to CSNK2A2. The following applies: compound concentrations:3nM, 10nM, 30nM, 100nM, 300nM, 1000nM, 3000nM, 30000nM,R2:0.98972333089258602,slope:1.29833762231974,EC50 Standard Error, by the legend:Standard error of the EC50 estimation as provided by the drc package.
The subject of a further experiment is CSNK2B. The following applies: compound concentrations:3nM, 10nM, 30nM, 100nM, 300nM, 1000nM, 3000nM, 30000nM,R2:0.92635600361285697,slope:3.98443256783656,EC50 Standard Error, by the legend:Standard error of the EC50 estimation as provided by the drc package.
Another experiment has as its system EIF3J. The conditions noted are these: compound concentrations:3nM, 10nM, 30nM, 100nM, 300nM, 1000nM, 3000nM, 30000nM,R2:0.88928942104591402,slope:1.5975809400026999,EC50 Standard Error, by the legend:Standard error of the EC50 estimation as provided by the drc package.
In the next experiment the test system is IRAK3. The conditions noted are these: compound concentrations:3nM, 10nM, 30nM, 100nM, 300nM, 1000nM, 3000nM, 30000nM,R2:0.92660925835613905,slope:0.92534849669637798,EC50 Standard Error, by the legend:Standard error of the EC50 estimation as provided by the drc package.
Another experiment has as its system NQO2. The following applies: compound concentrations:3nM, 10nM, 30nM, 100nM, 300nM, 1000nM, 3000nM, 30000nM,R2:0.94793507341518402,slope:1.3847657393086299,EC50 Standard Error, by the legend:Standard error of the EC50 estimation as provided by the drc package.
A further experiment concerns ACVR2B. On the set-up: species or system human, MV4-11 + K-562 + COLO205 + SK-N-BE2 + OVCAR-8. The following applies: read-out: apparent Kd, n = 1.
Another experiment concerns AAK1. The conditions noted are these: compound concentrations:3nM, 10nM, 30nM, 100nM, 300nM, 1000nM, 3000nM, 30000nM,R2:0.99102510116180997,slope:1.0759365754475601,EC50 Standard Error, by the legend:Standard error of the EC50 estimation as provided by the drc package.
The subject of the next experiment is AURKA. The conditions noted are these: compound concentrations:3nM, 10nM, 30nM, 100nM, 300nM, 1000nM, 3000nM, 30000nM,R2:0.99130699388271104,slope:0.94634188293278299,EC50 Standard Error, by the legend:Standard error of the EC50 estimation as provided by the drc package.
The mark [1] stands for this setting: compound concentrations:100 nM and 1000 nM (sheet 'Samples').

In the case of `Cn1ncc2c(N)ncnc21` [SKF-18267], the potency estimated from few doses in the experiment with ARAF (CATDS: 4.8255610001080402E-3) is 874 nM; with BRAF (CATDS: 3.54255463702716E-3), 1870 nM; with DCK (CATDS: 4.5565133541076702E-3), 987 nM; with FECH (CATDS: 4.0094324755209198E-3), 1330 nM; with LIMK2 (compound concentrations: 100 nM and 1000 nM (sheet 'Samples'), CATDS: 3.7102033319592401E-3) it was 1630 nM; in the experiment with MAP2K3 (CATDS: 4.14742483783686E-3) it was 1220 nM. Also, the potency estimated from few doses is 843 nM in the experiment on MAP3K12 (CATDS: 4.9126246890692504E-3), 1140 nM in the experiment on MAP3K2 (CATDS: 4.2783500511549997E-3) and 1110 nM with MAP3K5 (CATDS: 4.32123334572214E-3).

As for `Cc1cccc(Nc2nc(N[C@H]3CCCC[C@H]3N)ncc2C(N)=O)c1.Cl` [GSK986310C], the 50% effective concentration (EC50) with PRKCA is 446 nM. For the same molecule, the Kd with PRKCA (read-out: apparent Kd) is 272 nM.

Take Entospletinib: the EC50 with ADCK1 was 16400 nM; in the experiment with CSNK2A1;CSNK2A3, 1590 nM; with CSNK2A2 it was 1310 nM; in the experiment on CSNK2B it was 941 nM; with EIF3J, 1610 nM; in the experiment with IRAK3, 4710 nM. Besides, the EC50 in the experiment on NQO2 was 295 nM. Also, the Kd in the experiment on ADCK1 (read-out: apparent Kd) was 10500 nM; in the experiment on CSNK2A1;CSNK2A3 (read-out: apparent Kd) it was 1590 nM; with CSNK2A2 (read-out: apparent Kd) it was 1310 nM; in the experiment with CSNK2B (read-out: apparent Kd), 941 nM; with EIF3J (read-out: apparent Kd), 1610 nM; in the experiment on IRAK3 (read-out: apparent Kd), 2030 nM. For the same molecule, the Kd in the experiment on NQO2 (read-out: apparent Kd) was 131 nM.

On to `Cc1ccc(Nc2ccnc(Nc3ccc4c(c3)CS(=O)(=O)C4)n2)cc1O.Cl` [GW579362A], for which the potency estimated from few doses with ACVR2B (compound concentrations: 100 nM and 1000 nM (sheet 'Samples'), CATDS: 0.34366648341671902) is 12.4 nM.

As to TAK659, the results for the EC50 in the experiment on AAK1 and in the experiment with AURKA were 997 nM and 1280 nM, respectively. Also, the Kd is 720 nM with AAK1 (read-out: apparent Kd) and 590 nM with AURKA (read-out: apparent Kd).

In the case of `Cl.Cl.NC(CNC(=O)c1cc(Br)c(-c2ccnc3[nH]ccc23)s1)c1ccccc1.NC(CNC(=O)c1cc(Br)c(-c2ccnc3[nH]ccc23)s1)c1ccccc1` (stereo not shown) [GSK1322949A], the figures for the potency estimated from few doses in the experiment with ARAF (CATDS: 6.3043035692660204E-2) and in the experiment with MAP3K12 (CATDS: 3.2066551551393298E-2) were 316 nM and 1040 nM, respectively.

`CNc1cc(-c2ccc3c(N)n[nH]c3c2)nc(N)n1` [GSK2224810A]: in the experiment on ACVR2B (setting [1]), the potency estimated from few doses was 1190 nM.

Regarding `CCn1c(-c2cccnc2O)nc2cnccc21` [SB-736715], in the experiment on DCK (CATDS: 1.18043457558384E-2), the potency estimated from few doses is 2290 nM.

On to `O=C(O)C(F)(F)F.O=C(O)C(F)(F)F.O=c1[nH]ccc2nc(N[C@@H]3CCCNC3)nc(Nc3ccc(S(=O)(=O)N4CCOCC4)cc3)c12.O=c1[nH]ccc2nc(N[C@@H]3CCCNC3)nc(Nc3ccc(S(=O)(=O)N4CCOCC4)cc3)c12` [GSK2177277A], for which the potency estimated from few doses with MAP2K3 (CATDS: 6.4169710439364001E-3) was 1550 nM; in the experiment on MAP3K2 (CATDS: 7.1783793001346102E-3) it was 889 nM.

Consider `O=C1N=C(NCCCc2ccccc2)S/C1=C\c1ccc2ncccc2c1` [RO4493941-000], for which the potency estimated from few doses in the experiment on FECH (CATDS: 5.9450857327724899E-2) is 1950 nM.

Consider `CC(C)Oc1ccc2c(-c3ccnc(Nc4ccc(N5CCN(C)CC5)cc4)n3)cnn2n1` [GW696155X], for which, in the experiment on LIMK2 (setting [1]), the potency estimated from few doses was 883 nM.

With `CC(C)N1CC(=O)N(C)c2cnc(Nc3cccc(S(=O)(=O)CCN4CCOCC4)c3)nc21` [BI00009348], in the experiment with MAP3K5 (CATDS: 5.27372855942096E-2), the potency estimated from few doses is 1550 nM.

Consider `CNCC1CCn2c(c(C3=C(c4cn(C)c5ccccc45)C(=O)NC3=O)c3ccccc32)C1` (stereo not shown) [RO0318676-000], for which, in the experiment on BRAF (CATDS: 2.6106742003508401E-2), the potency estimated from few doses is 2340 nM.
